This is a sample that favours compounds with a hit; in the whole collection about 1.7% have one here.
TRHR agonist-1 = qHTS for Small Molecule Agonists and Allosteric Enhancers of Human TRH Receptor: Primary Screen for Agonists. Thyrotropin-releasing hormone receptor (Homo sapiens), P34981. TRHR cells, calcium flux fluo-8, FDSS agonist mode. activation, % at 2 µM. actives 0.18% (n = 360,000). AID 493084, 2011; in the data active = activation above about 30%; also: 0% is about no effect
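Read-out: compound-evoked intracellular calcium rise in TRHR cells, fluo-8 dye, kinetic FDSS fluorescence at 1 s/cycle following a 10-cycle baseline. Cells cultured overnight before dye loading (30 min–1.5 h, RT).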
TRPML1 ag = qHTS for Agonists of the Human Mucolipin Transient Receptor Potential 1 (TRPML1); Mucolipin-1 (Homo sapiens), Q9GZU1; TRPML1-expressing cells, Ca2+ dye fluorescence, FDSS; activation, % (test concentration not listed); actives 0.12% (n = 410,000); AID 624414, 2012; in the data active = activation above about 50%; inconclusive = mostly about 30% to 49%; also: 0% is about no effect
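Agonist activity was taken from a 110 s kinetic Ca2+ dye read on the FDSS after pinning compounds onto TRPML1-DL cells. The cells were seeded at 1,500/well with Tet inducer, incubated about 16 h, then dye-loaded at room temperature.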
TRHR enhancer-1 = qHTS for Small Molecule Agonists and Allosteric Enhancers of Human TRH Receptor: Primary Screen for Enhancers. actives 0.66% (n = 360,000). enhancement, % at 2 µM. AID 493056, 2011. TRHR cells, fluo-8 calcium fluorescence, EC20 TRH enhancement. Thyrotropin-releasing hormone receptor (Homo sapiens), P34981; in the data active = enhancement above about 30%; also: 0% is about no effect
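TRHR-expressing cells loaded with fluo-8 calcium dye were read kinetically (ex 480/em 530) during compound addition, then stimulated with an EC20 of TRH (10 nM final). Enhancement of the Gq-mediated intracellular calcium response was scored.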
KCNH2 WT inh = qHTS for Inhibitors of KCHN2 3.1: Wildtype qHTS; activity change, % at 1.84 µM; U2OS, BacMam KCNH2, thallium flux FluxOr; active compounds read low; actives 0.37% (n = 340,000); AID 720551, 2013; Voltage-gated inwardly rectifying potassium channel KCNH2 (Homo sapiens), Q12809;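 active = maximum activity change below -70%; inconclusive = maximum activity change between -70% and -50%; inactive = maximum activity change above -50%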; also: % is scaled to controls: 0 for no effect and ±100 for the full control effect
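U2OS cells were transduced with wild-type KCNH2 virus (2.03 x 10^8 / mL) for 4 h at room temperature, then cultured overnight at 37 C. Thallium flux was read with FluxOr dye. Rate constants were normalized to DMSO controls.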
KCNH2 3.1 block = qHTS for Inhibitors of KCHN2 3.1: Mutant qHTS | U2OS KCNH2 3.1, thallium flux FluxOr; active compounds read low | activity change, % (tested at about 1.8 µM) | actives 0.95% (n = 340,000);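 active = maximum activity change below -70%; inconclusive = maximum activity change from -70% to -50%; inactive = maximum activity change above -50%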;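 also: thallium influx rate constant from kinetic fluorescence after stimulation buffer; % is scaled to controls: 0 for no effect and ±100 for the full control effect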
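U2OS cells transduced with KCNH2 3.1 mutant virus (1.77 x 10^8 /mL, 4 h), plated overnight at 37 C, loaded 45 min with FluxOr dye plus Red40 quencher. Thallium flux rate constant from kinetic reads after stimulation buffer, normalised to controls.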
TRPML1 inh = qHTS for Inhibitors of the Human Mucolipin Transient Receptor Potential 1 (TRPML1) | actives 0.02% (n = 390,000) | TRPML1-inducible cells, Ca2+ dye fluorescence, FDSS; active compounds read low; inhibition of EC80 agonist-evoked calcium signal | Mucolipin-1 (Homo sapiens), Q9GZU1 | activity change, negative = inhibition, % (test concentration not listed); in the data active = activity change below about -50%; inconclusive = between about -30% and that limit;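 also: stimulus is agonist 54-4 at its EC80 concentration; % is scaled to controls: 0 for no effect and ±100 for the full control effect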
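Calcium fluorescence in TRPML1-DL cells induced overnight with Tet: a 110 s read after compound pin addition, then a 110 s antagonist read after challenge with 54-4 at 4 uM final (EC80).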
TRHR enhancer-2 = qHTS for Small Molecule Agonists and Allosteric Enhancers of Human TRH Receptor: Confirmation Screen for Enhancers. AID 493076, 2011. 970 tested, under 10 active. shares compounds with TRHR enhancer-1. activity change, negative = inhibition, % at 46.1 µM. TRH receptor cell assay, enhancer confirmation qHTS;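 also: compound effect scored on response to added TRH at EC20 of 10 nM; 0% is about no effect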
TRHR agonist-2 = qHTS for Small Molecule Agonists and Allosteric Enhancers of Human TRH Receptor: Confirmation Screen for Agonists; shares compounds with TRHR enhancer-1; TRHR-expressing cells, agonist activation read-out; Potency, µM (titrated, usually from 46.1 µM), for inactives: top-dose activation, usual class: activators; actives 8% (n = 970); AID 493078, 2011; also: potency is read from the fitted curve at half-maximal effect; 0% is about no effect; nearly all actives have a fitted effect of over 75% in size
* = called active by the depositor. Unless noted, calls follow the shape of the dose curve; as a rule, active = well fitted curve in the direction sought with a large enough effect; inconclusive = small, poorly fitted or top-dose-only effect, or another doubt; inactive = no such curve, though single readings can be large; an effect the other way counts as inactive or inconclusive.

How did COc1ccc(CN2CCN(Cc3ccc(CO)o3)CC2CCO)cc1C (centres undefined) do in these assays?
TRHR agonist-1: 0; TRPML1 ag: 0; TRHR enhancer-1: 57*; KCNH2 WT inh: 14; KCNH2 3.1 block: 7; TRPML1 inh: -2; TRHR enhancer-2: -1; TRHR agonist-2: 1%

Results for CCOc1ccc(C(=O)NCCn2cc(SCC(=O)Nc3ccc4c(c3)OCCO4)c3ccccc32)cc1 ?
TRHR agonist-1: -2; TRPML1 ag: 2; TRHR enhancer-1: -4; TRPML1 inh: -8

Results for O=C(Nc1ccc(CN2CCOCC2)cc1)c1ccc(F)cc1 ?
TRHR agonist-1: -1; TRPML1 ag: 0; TRHR enhancer-1: 56*; KCNH2 WT inh: 1; KCNH2 3.1 block: -11; TRPML1 inh: 30; TRHR enhancer-2: 8; TRHR agonist-2: -1%

What do the screens show for `CC(=N/O)/C(C)=N\NC(=O)c1ccccn1`?
TRHR agonist-1: 0; TRPML1 ag: 0; TRHR enhancer-1: 60*; KCNH2 WT inh: 0; KCNH2 3.1 block: 32; TRPML1 inh: 0; TRHR enhancer-2: 1; TRHR agonist-2: 0%

How did CCC(C)NCC(O)(c1ccc(Cl)cc1)c1ccc(Cl)cc1 (centres undefined) do in these assays?
TRHR agonist-1: 1; TRPML1 ag: 2; TRHR enhancer-1: 50*; KCNH2 WT inh: 16; KCNH2 3.1 block: -23; TRPML1 inh: -21; TRHR enhancer-2: -5; TRHR agonist-2: inconclusive

How did OCC(O)C[n+]1cccc(Br)c1 (centres undefined) do in these assays?
TRPML1 ag: 0

What do the screens show for `COC(=O)c1c(NC(C)=O)sc2c1CCCCC2`?
TRHR agonist-1: 0; TRPML1 ag: 2; TRHR enhancer-1: -2; KCNH2 WT inh: -1; KCNH2 3.1 block: 17; TRPML1 inh: 2

What do the screens show for `c1ccc(CNCc2nnc(-c3cc4ccccc4[nH]3)s2)cc1`?
TRHR agonist-1: 1; TRHR enhancer-1: 4

What do the screens show for `CSc1nsc2nc(=O)c(/C=C3\C(C)=Nc4ccccc43)c(N)n12`?
TRHR agonist-1: 1; TRPML1 ag: -1; TRHR enhancer-1: -2; KCNH2 WT inh: 1; KCNH2 3.1 block: 9; TRPML1 inh: -5

What do the screens show for `CC(C(=O)N1CC2(C)CC1CC(C)(C)C2)N1C(=O)c2ccccc2C1=O` (centres undefined)?
TRHR agonist-1: 0; TRPML1 ag: 0; TRHR enhancer-1: 46*; KCNH2 WT inh: 16; KCNH2 3.1 block: 13; TRPML1 inh: 21; TRHR enhancer-2: -12; TRHR agonist-2: 1%

Screens deposited in PubChem by National Center for Advancing Translational Sciences (NCATS).
